The whole screen tested about 16,000 compounds, of which about 5,700 (36%) were called active. Inconclusive results (about 24%) are left out. Calls follow the shape of the dose curve; as a rule, active = well fitted curve in the direction sought with a large enough effect; inconclusive = small, poorly fitted or top-dose-only effect, or effect the other way; inactive = no such curve, though single readings can be large or run the other way. This is one part of the list.
Target: Cytochrome P450 1A2 (Homo sapiens) (UniProt P05177)
Sequence (P05177 whole entry, looked up): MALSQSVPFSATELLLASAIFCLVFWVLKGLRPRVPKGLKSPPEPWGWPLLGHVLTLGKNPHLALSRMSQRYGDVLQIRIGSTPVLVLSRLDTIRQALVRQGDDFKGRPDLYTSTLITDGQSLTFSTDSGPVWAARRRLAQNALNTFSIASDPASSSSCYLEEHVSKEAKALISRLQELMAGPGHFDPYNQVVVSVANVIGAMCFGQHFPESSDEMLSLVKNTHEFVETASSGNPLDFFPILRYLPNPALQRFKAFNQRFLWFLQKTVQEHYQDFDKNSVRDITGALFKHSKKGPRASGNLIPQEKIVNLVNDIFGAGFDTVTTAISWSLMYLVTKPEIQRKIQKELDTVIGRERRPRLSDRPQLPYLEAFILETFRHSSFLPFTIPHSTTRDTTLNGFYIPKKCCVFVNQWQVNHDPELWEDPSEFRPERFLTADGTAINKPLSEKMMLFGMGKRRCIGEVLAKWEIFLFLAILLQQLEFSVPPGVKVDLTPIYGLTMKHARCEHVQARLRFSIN
Experiment: Cytochrome panel assay with activity outcomes
Settings: recombinant CYP, pro-luciferin dealkylation, luminescence, p450-cyp1a2; series mostly up to 57.1 µM; activity, negative = inhibition: at the top concentration
% is scaled to controls: 0 for no effect and ±100 for the full control effect.

Row | SMILES | activity, negative = inhibition | AC50
1 | C=C1[C@@H](O)C2C=CC[C@H](C)C(=O)[C@@](C)(O)C=C[C@@H](OC(C)=O)[C@@]23C(=O)N[C@H](Cc2ccccc2)[C@@H]3[C@@H]1C (some centres undefined) | -13% (inactive) | –
2 | C[C@]12CC[C@@H]3[C@H](CCC4=CC(=O)CC[C@]43C)[C@]1(O)CC[C@@]2(O)C(=O)CO | 4.85% [at 2.29 µM] (inactive) | –
3 | O=c1[nH]cnc2[nH]cc(CN3CCCCC3)c12 | -11.6% [at 11.4 µM] (inactive) | –
4 | CCc1ccccc1NC(=O)NC1CC2CCC(C1)N2Cc1cccs1 (centres undefined) | -17.5% (inactive) | –
5 | C=C(C)[C@H]1CC[C@]2(CO)CC[C@]3(C)[C@@H](CC[C@H]4[C@@]5(C)CC[C@@H](O)C(C)(C)[C@@H]5CC[C@@]43C)[C@H]12 | -6.53% [at 25.6 µM] (inactive) | –
6 | Cc1noc(C)c1C(=O)N1CCC2(CCCN(CC(C)C)C2)CC1 | – | inactive
7 | CC(C)[C@@H](C)/C=C\[C@@H](C)[C@@H]1CC[C@H]2C3=CC=C4C[C@@H](O)CC[C@]4(C)[C@H]3CC[C@]21C | -8.17% [at 11.4 µM] (inactive) | –
8 | COC(=O)[C@H]1C(=O)c2ccccc2O[C@@](C(=O)OC)(c2ccccc2)[C@@H]1c1ccccc1 | 6.39% [at 11.4 µM] (inactive) | –
9 | CCN1CCN(S(=O)(=O)c2ccc(Cl)nc2)CC1 | 9.49% (inactive) | –
10 | CC(C)(C)NC[C@H](O)c1ccccc1Cl | -1.39% (inactive) | –
11 | C[Se]C[C@@H](N)C(=O)O | 0.0958% (inactive) | –
12 | C[C@H]1[C@H](NC(=O)/C(=N/OC(C)(C)C(=O)O)c2csc(N)n2)C(=O)N1S(=O)(=O)O (stereo in doubt) | -4.29% [at 25.6 µM] (inactive) | –
13 | Cc1ncc([N+](=O)[O-])n1CCN=[N+]=[N-] | -9.71% [at 11.4 µM] (inactive) | –
14 | CCC(=O)O[C@H]1CC[C@H]2[C@@H]3CCC4=CC(=O)CC[C@]4(C)[C@H]3CC[C@]12C | -18% [at 25.6 µM] (inactive) | –
15 | CCN1C[C@@]2(COC)CC[C@H](O)[C@@]34[C@@H]2C[C@@H]([C@@H]13)[C@]1(O)C[C@@H](OC)C2C[C@H]4[C@H]1[C@H]2OC(C)=O | -7.59% [at 25.6 µM] (inactive) | –
16 | COc1cccc(-n2c(O)c(C=NCCN3CCOCC3)c(=O)[nH]c2=O)c1 | 4.03% (inactive) | –
17 | Cc1cc(OCc2ccc([N+](=O)[O-])cc2)c2c3c(c(=O)oc2c1)CCCC3 | – | 2.24 µM (active)
18 | CN(C)Cc1c[nH]c2ccccc12 | -20.8% [at 25.6 µM] (inactive) | –
19 | NCCCNCCSP(=O)(O)O | -7.82% (inactive) | –
20 | CC(C)NC(=O)N1CCC2(CC1)CCN(C(=O)Oc1ccccc1)CC2 | 3.33% (inactive) | –
21 | Cc1ccc(N2C(=O)/C(=C/N3CCN(C(=O)c4ccco4)CC3)C(=O)NC2=S)cc1C | -23.4% (inactive) | –
22 | CN(C)CCOC(=O)COc1ccc(Cl)cc1 | – | 10 µM (active)
23 | CN(C)CS/C(N)=N/[C@H](O)C(Cl)(Cl)Cl | 4.09% [at 2.29 µM] (inactive) | –
24 | NC(=O)c1ccc(C(=O)Nc2ccc([As](=O)(O)O)cc2)cc1 | -13.8% [at 2.29 µM] (inactive) | –

Source: PubChem BioAssay AID1851 (National Center for Advancing Translational Sciences (NCATS), 2009)
